Experimental findings from the supplement of paper PMC13380429 are described below.

Each structure is given as a SMILES string. Unmarked numbers belong to inactive results.

In this test the test system is Vero E6 infected with SARS-CoV-2. As to the kind of experiment: inhibition of SARS-CoV-2 cytopathic effect; higher = more antiviral protection, active = above 15. Conditions: 833.33 nM; 48 h. For orientation: Protection from cytopathic effect is a common read-out in antiviral testing.
Consider `Cc1c(C(=O)NN2CCOCC2)nn(-c2ccc(Cl)cc2Cl)c1-c1ccc(I)cc1`, for which the “inhibition of SARS-CoV-2 cytopathic effect” value (from here on “inhibition”) is -2.07%.
The same measure for `CN(C)CCn1cc(S(=O)(=O)c2cccc(F)c2)c2cccnc21`: -1.84%; for `CCOC(=O)c1ccccc1OC(N)=O` [ethyl-2-(carbamoyloxy)benzoate]: -2.39%; for `O=C(O)Cc1sc(-c2ccccc2)nc1-c1ccc(Cl)cc1` [fentiazac]: 0.61%.
The same measure for `O.O.O.O.O=C([O-])CC(O)(CC(=O)[O-])C(=O)[O-].[Li+].[Li+].[Li+]` [lithium-citrate]: 1.38%; for `COc1ccnc2[nH]cc(C(=O)C(=O)N3CCN(C(=O)c4ccccc4)C[C@H]3C)c12`: 0.28%; for `Cc1cc(SCc2sc(-c3ccc(C(F)(F)F)c(F)c3)nc2C)ccc1OCC(=O)O`: -1.29%.
For `CCC(=O)[C@@]1(C)[C@H](C)C[C@H]2[C@@H]3CCC4=CC(=O)C=C[C@]4(C)[C@H]3[C@@H](O)C[C@@]21C` [rimexolone] the value was 0.22%.
With `Cn1ccc2cc(NC(=O)Nc3cccnc3)ccc21`, the “inhibition” value is -1.88%.
For `C[S+](CC[C@H](N)C(=O)O)C[C@H]1O[C@@H](n2cnc3c(N)ncnc32)[C@H](O)[C@@H]1O` (stereo partly specified) [ademetionine] the value was -0.06%; for `CCN(CC)C(=O)[C@@]1(c2ccccc2)C[C@H]1CN` [milnacipran], -0.26%; for `COc1cc2c(Oc3ccc(NC(=O)C4(C(=O)Nc5ccc(F)cc5)CC4)cc3F)ccnc2cc1OCCCN1CCOCC1` [foretinib], -5.86%.
For `O=c1sn(-c2cccc3ccccc23)c(=O)n1Cc1ccccc1` [tideglusib] the value was 0.87%; for `CCC(=O)N1CCOc2c(cc(-c3ccc(OC)c(OC)c3)cc2OC[C@H]2CCCN(C)C2)C1`, 1.75%; for `COCC1(CO)C(=O)C2CCN1CC2` (stereo unspecified), -0.13%.
For `C[C@@H]1CC[C@@]2(OC1)O[C@H]1C[C@H]3[C@@H]4CC=C5C[C@@H](O[C@@H]6O[C@H](CO)[C@@H](O[C@@H]7O[C@@H](C)[C@H](O)[C@@H](O)[C@H]7O)[C@H](O)[C@H]6O[C@@H]6O[C@@H](C)[C@H](O)[C@@H](O)[C@H]6O)CC[C@]5(C)[C@H]4CC[C@]3(C)[C@H]1[C@@H]2C` [dioscin] the value was 0.22%; for `CS(=O)(=O)c1cc(F)cc2c3c(n(Cc4ccc(Cl)cc4)c12)[C@@H](CC(=O)O)CC3` [laropiprant], 1.31%.
Take `CCC(=O)NS(=O)(=O)c1ccc(-c2c(-c3ccccc3)noc2C)cc1` [parecoxib]: the “inhibition” value was 1.26%.
The same measure for `C[C@H](CCC(=O)O)[C@H]1CC[C@H]2[C@@H]3CC[C@@H]4C[C@H](O)CC[C@]4(C)[C@H]3CC[C@]12C` [lithocholic-acid]: 0.9%.
For `CCOc1cn(-c2ccc(F)cc2C)nc1C(=O)Nc1ccc(Oc2ccnc3cc(OC)c(OC)cc23)c(F)c1` the value was 0.24%.
For `CCC(C/C=C/c1ccccc1)(c1ccccc1)N(C)CC1CC1` (stereo unspecified) [igmesine] the value was -1.63%; for `c1ccc2c(c1)[I+]c1ccccc1-2` [diphenyleneiodonium], -1.09%; for `Cc1c(C(=O)N2CCOc3ccc(-c4ccc(N)nc4)cc3C2)ccc(S(C)(=O)=O)c1F`, 0.13%.
For `CCOC(=O)NNc1ccc(N(CC)CC(C)O)nn1` (stereo unspecified) [cadralazine], the “inhibition” value is -1.81%.
Consider `Cn1cc(-c2ccc3nnc(Sc4ccc5ncccc5c4)n3n2)cn1`, for which the “inhibition” value is -0.25%.
For the compound `COc1ccccc1C(=O)Nc1cccc(NC(=O)c2cccc(C)c2)c1`, the “inhibition” value is 0.39%.
For `CCO[C@@H](Cc1ccc(OCCc2ccc(OS(C)(=O)=O)cc2)cc1)C(=O)O` [tesaglitazar] the value was -2.48%; for `CC1=C(/C=C/C(=C/C=C/C(C)=C/C(=O)O)c2ccc(C)cc2)C(C)(C)CCC1`, 1.71%.
Consider `CS(=O)(=O)n1cc2c(n1)CN([C@H]1CO[C@H](c3cc(F)ccc3F)[C@@H](N)C1)C2` [omarigliptin], for which the “inhibition” value was 1.96%.
The same measure for `O=C(O)c1nn(Cc2ccc(Cl)cc2Cl)c2ccccc12` [lonidamine]: 1.31%; for `Cc1nc(-c2ccc(OCC(C)C)c(C#N)c2)sc1C(=O)O` [febuxostat]: 2.99%.
